# Assay results: PubChem BioAssay
# Activity calls are given as the source filed them.
# Columns and labels:
# Albumin (Bos taurus) = Albumin (Bos taurus) (UniProt P02769); experiment: bovine serum albumin binders on microarray, profiling panel, artefact control for SMM control protein annotation, biochemical, small-molecule microarray, Alexa647 label, 635/667 nm fluorescence (AID 1118); conditions: BSA-A647 binding, fluorescence 635 nm, higher = more signal;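 note: score merges 667 nm emission intensity and signal-to-noise per printed compound spot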
# Albumin (Bos taurus), sequence (P02769 whole entry, looked up): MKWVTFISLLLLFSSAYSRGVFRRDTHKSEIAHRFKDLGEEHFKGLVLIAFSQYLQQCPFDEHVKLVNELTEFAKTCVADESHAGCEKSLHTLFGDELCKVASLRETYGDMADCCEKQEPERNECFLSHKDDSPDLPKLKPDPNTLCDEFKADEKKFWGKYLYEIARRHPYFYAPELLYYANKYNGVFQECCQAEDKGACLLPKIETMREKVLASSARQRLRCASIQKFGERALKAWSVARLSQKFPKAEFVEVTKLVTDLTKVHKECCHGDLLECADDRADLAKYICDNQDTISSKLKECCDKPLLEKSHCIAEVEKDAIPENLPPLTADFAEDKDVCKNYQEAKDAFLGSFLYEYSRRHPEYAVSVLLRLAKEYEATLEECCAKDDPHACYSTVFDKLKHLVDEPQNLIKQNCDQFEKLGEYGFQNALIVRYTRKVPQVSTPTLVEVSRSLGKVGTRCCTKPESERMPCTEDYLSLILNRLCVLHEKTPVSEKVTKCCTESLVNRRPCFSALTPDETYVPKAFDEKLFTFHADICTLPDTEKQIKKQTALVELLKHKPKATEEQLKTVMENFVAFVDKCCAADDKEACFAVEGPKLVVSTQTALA
# [1] = small-molecule microarray binders of probe aXIP, primary screen, biochemical, NeuroSMM set, 635/667 nm fluorescence (AID 1119); conditions: higher = more signal, called active from +8 up or from −8 down;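 note: probe is the protein aXip251-270 applied at 1 µg/mL to compound-printed slides; binding of probe to printed compounds measured as 667 nm fluorescence plus signal to noise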
# [2] = small-molecule binders of probe aNOTCH3, primary screen, biochemical, small-molecule microarray, 635/667 nm fluorescence (AID 1120); conditions: higher = more signal;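 note: probe is a biotin-tagged antibody raised against NOTCH3 rather than NOTCH3 protein; score merges spot fluorescence near 667 nm with spot signal to noise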
# [3] = small-molecule binders of probe aNOTCH2, primary screen, biochemical, small-molecule microarray, 635/667 nm fluorescence (AID 1121); conditions: higher = more signal;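 note: score merges feature fluorescence read at 667 nm with its signal to noise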
# [4] = biological target: Carbonic anhydrase 2 (Homo sapiens) (UniProt P00918); experiment: CAII small-molecule binders, profiling panel, biochemical, small-molecule microarray, Alexa647-labelled CAII (AID 1122); conditions: CAII-A647 binding fluorescence, higher = more signal
# [5] = COS7 lysate on small-molecule microarray, probe aHis, 635 nm (AID 1123); conditions: COS7 cell lysate, fluorescence, higher = more signal;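 note: z-score combines 667nm fluorescence intensity with signal-to-noise per printed compound spot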
# [6] = compound binding in COS7 lysate, probe aLAP1, primary screen, cell lysate, small-molecule microarray (AID 1124); conditions: probe aLAP1, fluorescence, higher = more signal;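 note: lysate comes from COS7 cells expressing LAP1 and is applied at 0.3 µg/mL; score merges spot fluorescence near 667 nm with signal-to-noise over triplicate slides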
# Sam68 (KHDRBS1) = experiment: Sam68 small-molecule binders, primary screen, biochemical, small-molecule microarray, 635 nm fluorescence (AID 1125); conditions: small-molecule microarray binding, higher = more signal;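 note: score merges 667 nm channel intensity with signal to noise over triplicate slides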
# [7] = system: Chordin-like protein 2 (CHRDL2); experiment: CHRDL2 small-molecule binders, primary screen, biochemical, small-molecule microarray, 635 nm fluorescence (AID 1126); conditions: small-molecule microarray binding, fluorescence 635 nm; higher = more signal;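 note: printed compound slides probed with Chrdl2 protein at 4 µg/mL for 1 h at 4 C; score merges 667 nm emission intensity with signal to noise over three replicate slides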
# [8] = biological target: Concanavalin-A (Canavalia ensiformis) (UniProt P02866); experiment: ConA small-molecule binders, primary screen, artefact control for SMM control protein annotation, biochemical, small-molecule microarray, Alexa647 label, 635 nm (AID 1127); conditions: ConA-A647 binding fluorescence, higher = more signal;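 note: z combines 667 nm emission intensity with signal-to-noise across three replicate slides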
# Concanavalin-A (Canavalia ensiformis), sequence (P02866 whole entry, looked up): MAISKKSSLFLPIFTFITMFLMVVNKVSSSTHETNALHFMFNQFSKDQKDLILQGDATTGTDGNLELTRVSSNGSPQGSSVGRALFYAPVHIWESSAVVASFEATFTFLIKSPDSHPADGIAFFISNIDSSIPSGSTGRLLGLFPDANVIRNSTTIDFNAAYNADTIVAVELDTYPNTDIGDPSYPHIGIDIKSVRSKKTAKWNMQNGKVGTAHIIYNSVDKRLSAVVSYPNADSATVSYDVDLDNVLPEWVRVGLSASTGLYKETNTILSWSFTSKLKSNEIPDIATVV
Structure (SMILES),composite z-score (Albumin (Bos taurus)),composite Z-score [1],composite z-score [2],composite z-score [3],composite z-score [4],composite z-score [5],composite z-score [6],composite z-score (Sam68 (KHDRBS1)),composite z-score [7],composite z-score [8]
COc1cc2c(cc1OC)CN(C(=O)[C@@H]1[C@H]3C(=O)O[C@H](c4ccccc4)[C@H](c4ccccc4)N3[C@H](c3ccc(O)cc3)[C@@]13C(=O)Nc1ccc(C#CC4(O)CCCCCC4)cc13)CC2,-0.0111,0.841 (inactive),-0.191,0.0834,0.551,2.01,0.548,1.29,1.03,1.16
C=C/C=C/[C@H]1C(=C)CN([C@@H](Cc2ccccc2)C(=O)OC)[C@@H]1[C@H](O)Cc1ccccc1,-0.668,-0.624 (inactive),-0.235,-0.195,-0.174,0.25,0.161,-0.24,-0.0454,-0.243
C=CCN(Cc1ccccc1)C(=O)C(c1cccs1)N(CCOCCO)C(=O)/C=C\C(=O)O (stereo not given),-0.462,0.131 (inactive),-0.553,-0.165,0.39,-0.25,-0.658,-0.754,-3.82,-1.33
CCCC[C@H]1OB(O)C[C@H]2C1=C(COc1ccccc1)C[C@H]1C(=O)N(C)C(=O)[C@H]12,-0.137,-0.252 (inactive),-0.0046,-0.0596,-0.0293,0.486,0.0594,-0.348,0.497,-0.271
CCCCN1CC=CC23O[C@@H]4/C=C\CCC(C)OC(=O)C4[C@H]2C(=O)N(CCCCCO)[C@@H]3C1=O (stereo not given in full),-1.05,0.114 (inactive),-0.422,-0.126,0.867,-0.427,1.34,-0.287,-1.4,-1.09
C=CCOC(=O)[C@@H]1[C@H]2C(=O)O[C@H](c3ccccc3)[C@H](c3ccccc3)N2[C@H](c2ccc(OCCOC(=O)[C@@H]3C[C@@H]4C(=O)N[C@@H](CCCC[N+](C)(C)C)C(=O)N4[C@@H]3c3cccc(OCCO)c3)cc2)[C@@]12C(=O)Nc1ccc(I)cc12,0.769,0.516 (inactive),0.0257,-0.0666,0.46,1.9,0.0596,1.29,1.21,1.19
COCCOC(=O)N1C(=O)[C@@]2(c3cc(C#CCCO)ccc31)[C@H](c1ccc(OCCO)cc1)N1[C@H](c3ccccc3)[C@H](c3ccccc3)OC(=O)[C@H]1[C@@H]2C(=O)N1CCN(c2ncccn2)CC1,0.679,-0.114 (inactive),0.162,-0.161,0.31,2.03,0.602,1.29,0.718,1.15
COCCCN1C(=O)[C@@]2(c3ccc([N+](=O)[O-])cc3)CC(=O)N(C3CCCCC3)[C@@H]2c2ccc(CO)cc21,-0.132,0.0221 (inactive),-0.207,-0.153,-0.277,0.143,-0.322,0.134,0.778,0.734
COCCCNC(=O)[C@@]1(Cc2ccccc2)N=C(c2ccc(OCCCO)cc2)O[C@H]1c1ccccc1,0.893,1.14 (inactive),0.374,0.308,0.79,2.9,-0.0127,1.29,-1.1,1.12
CN1C(=O)C2C=CC(C(O)Cc3ccccc3)N(Nc3ccccc3)C2C1=O (stereo not given),0.554,-0.193 (inactive),-0.0311,-0.0196,0.589,3.06,-0.333,-0.0158,-0.513,0.672
[N-]=[N+]=NCc1ccccc1[C@H]1OC(c2ccc(OCCCO)cc2)=N[C@@]1(Cc1ccccc1)C(=O)NCc1ccccc1,0.882,-0.157 (inactive),0.0884,-0.283,0.448,2.88,0.444,1.26,0.547,0.824
C=CCOC(=O)[C@H]1[C@@H]2C(=O)O[C@@H](c3ccccc3)[C@@H](c3ccccc3)N2[C@@H](c2ccc(OCCOC(=O)[C@H]3C[C@H]4C(=O)N5CCC[C@H]5C(=O)N4[C@H]3c3ccc(O)cc3)cc2)[C@]12C(=O)Nc1ccc(I)cc12,-0.124,5.37 (inactive),1.47,0.755,0.364,3.31,1.13,1.31,1.06,0.955
CC1CC/C=C\[C@H]2OC34C=CCN(C(C)(C)C)C(=O)[C@H]3N(CCCCCCO)C(=O)[C@@H]4C2C(=O)O1 (stereo not given in full),-0.805,-0.358 (inactive),-0.295,-0.114,0.932,0.178,0.843,-0.281,-1.07,-0.239
CC(C)C[C@@H]1NC(=O)[C@@H]2C[C@H](C(=O)NCCCCCN)[C@H](c3cccc(OCCO)c3)N2C1=O,1.02,0.425 (inactive),0.0992,-0.17,0.813,1.03,1.16,0.839,0.0186,1.2
CCOc1cc(C(O)C2C=CC3C(=O)N(c4ccccc4)C(=O)C3N2Nc2ccccc2)ccc1O (stereo not given),0.0944,-0.224 (inactive),-0.0647,-0.164,0.617,1.31,0.791,0.381,-0.988,0.403
C=CCOC(=O)[C@@H]1[C@H]2C(=O)O[C@H](c3ccccc3)[C@H](c3ccccc3)N2[C@H](c2ccc(OCCOC(=O)[C@@H]3C[C@@H]4C(=O)N5CCC[C@H]5C(=O)N4[C@@H]3c3ccc(O)cc3)cc2)[C@@]12C(=O)Nc1ccc(I)cc12,0.71,1.23 (inactive),-0.0831,-0.145,0.419,1.33,-0.0072,1.19,0.593,1.12
CCOC(=O)[C@H]1C/C=C/C[C@H](C(=O)OCC)C(=O)O[C@H]2[C@@H](OC)O[C@H](CO)[C@@H](OC(=O)Nc3ccc(C#N)cc3)[C@@H]2OC1=O,0.842,0.941 (inactive),-0.307,-0.159,0.607,0.823,0.603,0.171,-0.619,-0.175
[N-]=[N+]=Nc1ccccc1[C@H]1OC(c2ccc(OCCCO)cc2)=N[C@@]1(Cc1ccccc1)C(=O)O,0.59,-0.001 (inactive),0.196,-0.146,0.344,1.64,0.0378,1.31,-0.392,0.619
C=CCNC(=O)[C@@H]1[C@H]2C(=O)O[C@H](c3ccccc3)[C@H](c3ccccc3)N2[C@H](c2ccc(OCCO)cc2)[C@@]12C(=O)Nc1ccc(C#CCCO)cc12,0.495,0.858 (inactive),0.999,0.403,0.659,2.62,0.906,1.29,1.15,1.15
NC(=O)[C@@H]1[C@H]2C(=O)O[C@H](c3ccccc3)[C@H](c3ccccc3)N2[C@H](c2ccc(O)cc2)[C@@]12C(=O)Nc1ccc(C#CC3(O)CCCCCC3)cc12,-0.425,0.339 (inactive),-0.15,-0.175,0.792,0.514,-0.107,-0.427,-0.571,-0.107
C=CCN1C(=O)[C@]2(O[C@H](CCO)[C@@H]([Si](C)(C)c3ccc(OC)cc3)[C@@H]2C)c2cc(N3CCCCC3=O)ccc21,0.694,0.801 (inactive),0.135,-0.106,0.163,1.86,0.279,1.28,0.122,0.877
CN(C)C(=O)[C@]1(Cc2ccccc2CN=[N+]=[N-])N=C(c2ccc(OCCCO)cc2)O[C@@H]1c1ccccc1CN=[N+]=[N-],0.933,-0.384 (inactive),0.442,-0.0508,0.545,2.72,0.751,1.32,-0.223,0.758
